ChEMBL document CHEMBL3988442, “University of Dundee, Small-Polar-MMV Screening Library” (2021)
About 1,000 (1.4%) of roughly 69,000 compounds showed an effect of 50% or more. The sample holds strong results, similar compounds and a random draw of the others, so the mix is not that of the screen.

Test system: Leishmania donovani
Assay: Leishmania intramacrophage assay
Format: functional, organism-based
Set-up: scale not given: in the data most compounds retested in dose-response had high values

CCN1CCN(CC(O)c2ccc(OC(F)(F)F)cc2)CC1 (configuration not stated)
Percent Effect (30 µM, 30.03 µM): 18.61%

O=C1CC2(CCN(C(=O)C3CCCCC3)C2)Nc2ccccc2N1 (configuration not stated)
Percent Effect (30.3 µM, […]): 29.44%

Cc1nc(CO[C@H]2CN(C(=O)c3cnoc3C)[C@@H]3COC[C@H]23)cs1.O=C(O)C(F)(F)F
Percent Effect (30.3 µM, […]): 6.994%

CCOCC(O)CN1CCN(C(=O)c2cc(C)ccc2F)CC1 (configuration not stated)
Percent Effect (30 µM): -8.817%

COCCOCC(=O)NC(C#N)c1cccc(Cl)c1Cl (configuration not stated)
Percent Effect (30.3 µM, […]): -18.55%

CCOCC1c2c(ncn2C(C)C)CCN1C(=O)C1CC1 (configuration not stated)
Percent Effect (30.3 µM, […]): 23.55%

CN(C)CC(=O)N1CCC2(CCc3ccc(-c4ccncc4)cc32)CC1.O=C(O)C(F)(F)F.O=C(O)C(F)(F)F
Percent Effect (30.3 µM, […]): 33.01%

c1cc(-c2ccc3c(c2)CCC32CCN(c3nncs3)CC2)co1
Percent Effect (30.3 µM, […]): -6.512%

O=C(O)C(F)(F)F.c1cc(-c2ccc3c(c2)CCC32CCN(c3nncs3)CC2)ccn1
Percent Effect (30.3 µM, […]): 73.19%

O=C(O)C(F)(F)F.c1cncc(-c2ccc3c(c2)C2(CC3)CCN(c3nncs3)CC2)c1
Percent Effect (30 µM, 30.03 µM): 47.88%

Cc1ccc2c(c1)C1(CC2)CCN(c2nncs2)CC1
Percent Effect (30 µM, 30.03 µM): 8.524%

c1cc(-c2ccc3c(c2)C2(CC3)CCN(c3nncs3)CC2)ccn1
Percent Effect (30.3 µM, […]): 59.16%

COc1cccc(CN2C[C@@H]3COC[C@]3(CNC(=O)C3CC3)C2)c1.O=C(O)C(F)(F)F
Percent Effect (30.3 µM, […]): 43.72%

COc1ccc(CC(=O)N2CCC(c3n[nH]c(C4CC4)n3)CC2)cc1
Percent Effect (30.3 µM, […]): 20.62%

CC1(C)Cc2c(cnn2-c2ccccc2)C(NC2CCSCC2)C1 (configuration not stated)
Percent Effect (30.3 µM, […]): 17.91%

Cc1[nH]c2ccc(Cl)cc2c1CCNc1ncnc2c1CCNC2
Percent Effect (30.3 µM, […]): 54.3%

Cn1ccc(NC(=O)Cc2ccccc2F)n1
Percent Effect (30.3 µM, […]): -10.05%

O=C(O)C(F)(F)F.O=C(c1ncccn1)N1CCC[C@]2(C[C@@H](Oc3ncccc3F)CO2)C1
Percent Effect (30.3 µM, […]): -9.266%

Clc1ccc2nc(N3CCC(NCCCC4CCOC4)CC3)sc2c1 (configuration not stated)
Percent Effect (30.3 µM, […]): 61.31%

COc1cc(CN[C@@H]2COC[C@H]2Cc2cc(C)no2)cc(OC)c1.O=C(O)CC(O)(CC(=O)O)C(=O)O
Percent Effect (30.3 µM, […]): 4.158%

CCCc1noc(C2CCN(S(=O)(=O)c3cccs3)CC2)n1
Percent Effect (30.3 µM, […]): 12.47%

CCn1c(N)nc2cc(C(=O)NCCc3ccccc3F)cnc21
Percent Effect (30.3 µM, […]): -34.47%

Cn1cc(C2CC(=O)NC23CCN(C(=O)Cc2ccccn2)CC3)cn1.O=C(O)C(F)(F)F (configuration not stated)
Percent Effect (30.3 µM, […]): 2.376%

CCn1ccnc1CN(C)c1cc(C2CCCNC2)nc(C)n1 (configuration not stated)
Percent Effect (30.3 µM, […]): -6.202%

Cc1cc(C)cc(C(=O)NCCS(=O)(=O)N2CCSCC2)c1
Percent Effect (30.3 µM, […]): -32.85%

O=C(c1csc(-c2ccc(C(F)(F)F)cc2)n1)N1CCCNCC1
Percent Effect (30.3 µM, […]): 53.12%

O=C(NCCn1nc2ccccn2c1=O)c1sccc1-c1ccccc1
Percent Effect (30 µM): 25.6%

Cc1nn(C)c(N2CCOCC2)c1CNC1CCS(=O)(=O)C1 (configuration not stated)
Percent Effect (30.3 µM, […]): 15.34%

CCc1nccn1CCNC1CCN(c2nc3ccc(Cl)cc3s2)CC1
Percent Effect (30.3 µM, […]): 98.8%

O=C(NCCc1ccccc1F)NCC(O)c1cccc(F)c1 (configuration not stated)
Percent Effect (30 µM): 19.34%

CCCn1nnnc1CN1Cc2ccccc2CC1c1nnc(C)o1 (configuration not stated)
Percent Effect (30.3 µM, […]): 14.94%

COc1ccccc1N1CC(NC(=O)Cn2cc(C)nn2)CC1=O (configuration not stated)
Percent Effect (30.3 µM, […]): 4.572%

O=C1CC[C@H](C(=O)N(Cc2cccc(Br)c2)C2CC2)N1
Percent Effect (30.3 µM, […]): 50.36%

Cn1cccc1C(=O)N1CCC(c2nccn2Cc2ccncc2)CC1
Percent Effect (30.3 µM, […]): 6.64%

COCCN(CC1CC1)c1nc(CCN)nc2ccccc12
Percent Effect (30.3 µM, […]): 14.22%

Cn1cc(-c2nnn3c2COC(CNC(=O)c2cccs2)C3)cn1 (configuration not stated)
Percent Effect (30.3 µM, […]): 37.28%

CCn1nccc1CN(C)C(=O)Cn1nc(C)c(C)c1C
Percent Effect (30.3 µM, […]): 6.99%

Cc1cnn(CCNCC(O)c2cccc(Br)c2)c1 (configuration not stated)
Percent Effect (30.3 µM, […]): 97.73%

CC(=O)N1CCC2(CC1)CN(C(=O)[C@@H]1CSCN1)c1ccc(Cl)cc12.O=C(O)C(F)(F)F
Percent Effect (30.3 µM, […]): 42.29%

c1ccc(Cn2cc(CNc3ncnc4c3CCNCC4)cn2)cc1
Percent Effect (30.3 µM, […]): 13.57%

CO[C@@H]1CCN(C(=O)c2cc(C)on2)C[C@@H]1Cc1ccccc1
Percent Effect (30.3 µM, […]): 52.23%

Cc1nn(C)c(C)c1CN1CCCC1c1nccc(CN(C)C)n1 (configuration not stated)
Percent Effect (30.3 µM, […]): 3.97%

CN[C@@H](CO)C(=O)NCc1cc2n(n1)CCCN(C1CCCCC1)C2
Percent Effect (30.3 µM, […]): 3.405%

CCCN1CC[C@@H]2[C@@H](CO[C@H]2CNC(=O)c2nccn2C)C1.O=C(O)C(F)(F)F
Percent Effect (30.3 µM, […]): 42.84%

COC1COC2(CCN(C(=O)c3cocn3)CC2)C1 (configuration not stated)
Percent Effect (30.3 µM, […]): -1.503%

COc1cccc(Nc2nc(C3CCNCC3)c3ccccn23)c1.Cl
Percent Effect (30.3 µM, […]): -2.973%

CCOC1(C)C(=O)c2ccccc2N1Nc1ccccc1C(=O)CC (configuration not stated)
Percent Effect (30.3 µM, […]): 19.56%

CCN(CCSc1ccccc1)C(=O)c1cn([C@H]2CC[C@@H](N)CC2)nn1
Percent Effect (30.3 µM, […]): 13.68%

CCCc1nnnn1Cc1cn2c(C)cccc2n1
Percent Effect (30.3 µM, […]): 19.02%

CC1c2ncc(COCC3CC3)n2CCN1C.O=C(O)C(F)(F)F (configuration not stated)
Percent Effect (30.3 µM, […]): 11.79%

COc1ccc(C(=O)C2CCCN(c3cnccn3)C2)c(C)c1 (configuration not stated)
Percent Effect (30.3 µM, […]): 7.713%

COc1ccc(C(=O)C2CCCN(c3nccc(N)n3)C2)c(C)c1 (configuration not stated)
Percent Effect (30.3 µM, […]): 44.3%

COc1ccc(CN2CCC3(CC2)CN(c2ccccn2)CCO3)cc1.O=C(O)C(F)(F)F.O=C(O)C(F)(F)F
Percent Effect (30.3 µM, […]): -28.76%

COc1ccc(C(=O)C2CCCN(c3cc(N)ncn3)C2)c(C)c1 (configuration not stated)
Percent Effect (30.3 µM, […]): 55.56%

CCc1nc(C)cc(N2CCCC(C(=O)c3ccc(OC)cc3C)C2)n1 (configuration not stated)
Percent Effect (30.3 µM, […]): 50.79%

COc1ccc(C(=O)C2CCCN(c3cc(OC)ncn3)C2)c(C)c1 (configuration not stated)
Percent Effect (30.3 µM, […]): 27.19%

CC1(C)COCCN1C(=O)CCc1nc(-c2ccncc2)no1
Percent Effect (30.3 µM, […]): 0.2365%

CC1CCN(CC(=O)NC2CCN(C(C)c3ccccc3)CC2)CC1.Cl (configuration not stated)
Percent Effect (30.3 µM, […]): 0.5624%

CCn1ccc(-c2cc(NCCCOc3ccccc3C)nc(C)n2)n1
Percent Effect (30.3 µM, […]): 56.31%

COc1ccccc1OCCNCCn1cccn1
Percent Effect (30 µM): 30.77%

CCn1ccc(-c2cc(NCCCOc3cccc(C)c3)nc(C)n2)n1
Percent Effect (30.3 µM, […]): 7.258%

Cc1ccc(C(=O)N2C[C@@H](N3CCN(C)CC3)[C@H]3OCCC[C@H]32)cn1
Percent Effect (30.3 µM, […]): 22.91%

CNC(=O)[C@@H]1C[C@H]2CN(Cc3nccs3)C[C@H]2N1C.O=C(O)C(F)(F)F.O=C(O)C(F)(F)F
Percent Effect (30 µM, 30.03 µM): 9.102%

CC1CN(C(=O)c2cc(=O)[nH]c3ccc(F)cc23)CCO1 (configuration not stated)
Percent Effect (30.3 µM, […]): -3.043%

CN(C)C[C@H]1C[C@@H](CO)CN(C(=O)c2cc(=O)[nH]c3cc(F)ccc23)C1
Percent Effect (30.3 µM, […]): 30.17%

CN(C)C[C@@H]1[C@H]2CN(C(=O)c3cc(=O)[nH]c4ccc(F)cc34)C[C@@H]12
Percent Effect (30.3 µM, […]): 55.47%

CCOC(=O)C1CCN(c2nccc(-n3nc(C)cc3C)n2)CC1
Percent Effect (30.3 µM, […]): 24.33%

Cc1cnc(N2CC(C(=O)N3CCOCC3)C3(CCOCC3)C2)nc1 (configuration not stated)
Percent Effect (30.3 µM, […]): 0.6566%

Cn1ccc(C(=O)N2CCCC(Cc3cccc4ncccc34)C2)n1 (configuration not stated)
Percent Effect (30 µM, 30.03 µM): 74.08%

COCCNc1cc(-c2cccc(C(=O)O)c2C)c2cc[nH]c2n1
Percent Effect (30.3 µM, […]): 27.05%

Cc1cc(C(=O)NCCN2CCCC(C)C2)nn1C(C)(C)C (configuration not stated)
Percent Effect (30.3 µM, […]): 12.01%

CN(C)C(=O)c1cncnc1-c1ccc(CNC(=O)C2CCCO2)cc1 (configuration not stated)
Percent Effect (30.3 µM, […]): -46.25%

O=C1CC2(CCN(CCO)CC2)CN1Cc1cc(F)cc(F)c1
Percent Effect (30 µM, 30.03 µM): 24.96%

O=C1CC2(CCN(CC3CCOC3)CC2)CN1Cc1cc(F)cc(F)c1 (configuration not stated)
Percent Effect (30 µM, 30.03 µM): 41.14%

O=C1CC2(CCN(CC3CC3)CC2)CN1Cc1cc(F)cc(F)c1
Percent Effect (30.3 µM, […]): 59.82%

Cc1cc(C(N)=O)c2c(Br)cccc2n1
Percent Effect (30.3 µM, […]): -10.76%

Cc1cnn(CC2CN(c3ncnc4[nH]ccc34)CCO2)c1 (configuration not stated)
Percent Effect (30 µM): 4.128%

c1ccc2c(N3CCOC(Cn4cccn4)C3)ncnc2c1 (configuration not stated)
Percent Effect (30.3 µM, […]): -0.8022%

c1cnn(CC2CN(c3ncnc4sccc34)CCO2)c1 (configuration not stated)
Percent Effect (30 µM, 30.03 µM): 57.28%

c1cnn(CC2CN(c3ncnc4[nH]ccc34)CCO2)c1 (configuration not stated)
Percent Effect (30 µM): 1.835%

Cc1cnn(CC2CN(c3ncnc4ccsc34)CCO2)c1 (configuration not stated)
Percent Effect (30 µM, 30.03 µM): 66.34%

CN(C)CC1CN(c2ncnc3ccsc23)CCO1 (configuration not stated)
Percent Effect (30.3 µM, […]): 16.39%

c1nc(N2CCOC(Cn3cncn3)C2)c2sccc2n1 (configuration not stated)
Percent Effect (30.3 µM, […]): 23.8%

Cc1cnn(CC2CN(c3ncnc4ccccc34)CCO2)c1 (configuration not stated)
Percent Effect (30 µM, 30.03 µM): 53.49%

c1cnn(CC2CN(c3ncnc4ccsc34)CCO2)c1 (configuration not stated)
Percent Effect (30 µM, 30.03 µM): 45.92%

Cc1nc2cc(C(=O)N(CCC#N)CC3CCCO3)ccc2[nH]1 (configuration not stated)
Percent Effect (30.3 µM, […]): 5.976%

Cc1nn(C)c(C)c1OCC(=O)NCC(O)Cc1ccccc1 (configuration not stated)
Percent Effect (30.3 µM, […]): -11.07%

CC(C)(C)CC(=O)NS(=O)(=O)c1ccc(F)cc1C(F)(F)F
Percent Effect (30.3 µM, […]): 3.58%

CNS(=O)(=O)c1ccc(C(=O)N2CCCC2c2ccccc2C)o1 (configuration not stated)
Percent Effect (30 µM): 17.32%

O=C(Cn1ccc2sccc2c1=O)NCCCc1ccccc1
Percent Effect (30.3 µM, […]): 1.811%

Cc1cccc(CN2CCCC3(CCN(CC(=O)N(C)C)C3=O)C2)n1.O=C(O)C(F)(F)F (configuration not stated)
Percent Effect (30.3 µM, […]): -21.17%

Cc1ccc(C(=O)Nc2ccc3c(c2)N(C)CCN(C)C3)c(=O)[nH]1
Percent Effect (30.3 µM, […]): 4.534%

NC1(CN2CCCCC2)CCCCC1
Percent Effect (30.3 µM, […]): -14.65%

Cc1nc(CN2CCCn3c(nc(Cn4cncn4)cc3=O)C2)cs1.O=C(O)C(F)(F)F
Percent Effect (30.3 µM, […]): 16.7%

CNC(=O)Cc1n[nH]c(-c2cncc(Br)c2)n1
Percent Effect (30.3 µM, […]): -1.104%

CCOC(=O)Cc1n[nH]c(-c2cncc(Br)c2)n1
Percent Effect (30.3 µM, […]): 100.5%

CCNC(=O)Cc1n[nH]c(-c2cncc(Br)c2)n1
Percent Effect (30.3 µM, […]): -72.67%
